From PubChem
AmpC detergent – inhibitors of E. coli AmpC beta-lactamase with detergent; 370,000 tested, 0.041% active; Potency, µM (top dose mostly 114 µM), hits mostly inhibitors; P00811; AmpC hydrolysis of nitrocefin, absorbance 480 nm, 0.01% Triton; note: nearly all actives have a fitted effect of over 25% in size
Target sequence (P00811 whole entry, looked up): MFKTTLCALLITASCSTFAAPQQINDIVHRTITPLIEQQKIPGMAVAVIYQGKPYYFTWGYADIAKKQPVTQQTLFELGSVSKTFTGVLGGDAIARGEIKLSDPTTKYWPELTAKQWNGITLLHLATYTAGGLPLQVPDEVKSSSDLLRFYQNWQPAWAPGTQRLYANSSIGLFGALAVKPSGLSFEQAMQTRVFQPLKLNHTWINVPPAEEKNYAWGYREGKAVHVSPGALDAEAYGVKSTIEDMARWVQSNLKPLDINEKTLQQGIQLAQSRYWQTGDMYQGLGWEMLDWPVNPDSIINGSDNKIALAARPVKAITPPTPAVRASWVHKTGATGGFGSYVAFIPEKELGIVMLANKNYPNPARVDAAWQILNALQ
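20 mM phosphate pH 7.0 + 0.01% (detergent screen) or 0.0001% Triton X-100; 5.3 nM AmpC reagent; cpd preinc 15 min RT; nitrocefin (800 uM stock) to start; A480 q20 s × 4 min; Activity was normalised to no-enzyme and no-compound control wells.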
Shiga inhibitor – inhibitors of Shiga toxin in Vero cells. 290,000 tested, 9.2% active. Vero cells, Shiga toxin protein synthesis inhibition reporter. inhibition, % at 38.7 µM; in the data active = inhibition mostly above about 28%, no sharp cut-off; inactive = mostly below about 43%
AMA1-RON2 inh – AMA1-RON2 (P. falciparum) interaction inhibition; AlphaScreen AMA1-biotinylated RON2 peptide binding; Potency, µM (titrated, usually from 58.2 µM), actives largely listed as inhibitors; 360,000 tested, 0.2% active; note: nearly all actives have a fitted effect of over 45% in size
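AMA1 (3D7) with his tag at 25 nM final met compounds first, then biotinylated RON2 peptide at 25 nM; detection used donor plus acceptor beads, 10 µg/mL apiece, read by AlphaScreen after 30 min at room temperature.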
Cycloheximide cs – counter-screen for Shiga toxin inhibitors: cycloheximide protein synthesis inhibition | cell reporter, cycloheximide protein synthesis inhibition counterscreen | max response, % | 300,000 tested, 12% active; in the data active = max response mostly above about 13%, no sharp cut-off; inactive = mostly below about 14%; note: read at 38.3 µM for the half of the compounds with a filed dose
AmpC no deterg – AmpC beta-lactamase inhibition without detergent. P00811. AmpC nitrocefin hydrolysis, absorbance 480 nm, 0.0001% Triton. AID 485341. Potency, µM (top dose mostly 57.1 µM), usual class: inhibitors. 330,000 tested, 0.52% active; note: nearly all actives have a fitted effect of over 20% in size
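AmpC (5.3 nM in the dispensed reagent) in 20 mM phosphate pH 7.0 with 0.01% (detergent screen) or 0.0001% Triton X-100 was preincubated with compounds for 15 min at room temperature. Nitrocefin was then added from an 800 uM solution, and hydrolysis was followed at 480 nm.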
SARS PLP yeast – SARS-CoV PLP inhibition in yeast | S. cerevisiae expressing SARS-CoV PLpro, growth rescue | Potency, µM (highest dose often 32.9 µM), usual class: activators | 330,000 tested, 0.19% active | AID 485353; calls by dose curve; note: nearly all actives have a fitted effect of over 55% in size
A number is an active result; - = inactive; ? = inconclusive; . = no result given; [ ] = remark or other dose. The entries come from a sample that favours hits as a whole. Unless noted, calls come from the whole dose curve; as a rule, active = well fitted curve in the direction sought with a large enough effect; inconclusive = small, poorly fitted or top-dose-only effect, or another doubt; inactive = no such curve, though single readings can be large; an effect the other way counts as inactive or inconclusive.

SMILES	AmpC detergent	Shiga inhibitor	AMA1-RON2 inh	Cycloheximide cs	AmpC no deterg	SARS PLP yeast
O=C(Nc1ccc2nn(-c3ccccc3)nc2c1)c1ccc(Br)o1	-	74	-	13	-	-
COc1ccc(NCc2nnc(SCC(=O)c3ccc(OC)cc3)n2C)cc1	-	-	-	33.6	-	-
CCC(=O)Nc1cccc(-c2nnc(SCC(=O)c3ccccc3)n2C)c1	-	81	-	36	-	-
COc1ccc(NS(=O)(=O)c2cc(NC(=O)c3cc(F)c(F)cc3Cl)ccc2N2CCOCC2)cc1	.	.	-	.	-	-
N=C1c2ccccc2CN1CC(=O)c1ccccc1	-	40	-	41	-	-
O=C(Nc1cccc2cccnc12)c1ccccc1	.	43.3	.	24.8	.	.
C=CCn1c(Cc2cccs2)nnc1SCC(=O)c1ccc2ccccc2c1	-	-	-	-	-	-
CCCCS(=O)(=O)N1CCN(C(=N)N[N+](=O)[O-])CC1	-	-	-	-	-	-
CC(=O)c1ccc(NC(=S)Nc2cccc3ccccc23)cc1	?	106.0	-	73.0	-	-
CN(C)c1ccc(CNC(=O)Cn2c(=O)oc3cc(S(=O)(=O)N4CCCCCC4)ccc32)cc1	-	.	.	.	.	.
O=P(C(=Nc1ccc(Cl)cc1)N1CCOCC1)(N1CCOCC1)N1CCOCC1	-	-	-	-	-	-
Cc1cc(OCCn2ccnc2)cc(C(C)C)c1	-	-	-	-	-	-
CCO[C@@H]1OC(C(=O)N2CCOCC2)=C[C@H](c2ccc(Br)cc2)[C@H]1CCCO	-	-	-	-	-	-
Cc1nc2c(ccc3c([N+](=O)[O-])cccc32)c(C)c1C	-	-	-	36.7	-	-
O=C(Nc1ccc2cn[nH]c2c1)c1c(Cl)cccc1Cl	-	-	-[11.6 µM]	-	-	-
CCN(c1ccc(NC(=O)COC(=O)c2cccs2)cc1)C(C)C	?	-	-	38	-	-
O=c1c2cccc(Cl)c2nc2n1Cc1ccccc1-2	-	-	-	18	-	-
COc1ccc(CNc2ncc(-c3ccc(F)cc3)n2C)cc1OC	-	.	?	-	-	-
COCCNC(=O)C(=O)N/N=C(\C)CC(=O)Nc1ccc(Cl)cc1Cl	-	-	-	-	-	-
CC(C)c1ccc(-c2cc(C(=O)N3N=C(C(F)F)CC3(O)C(F)F)c3ccccc3n2)cc1 (centres undefined)	-	83	-	23	-	-
C=CCOc1ccc(CN(C)C(=O)CN2C(=O)c3ccccc3C2=O)cc1	-	-	-	-	-	-
Cc1cccc(OC(C)C(=O)NCC2(N(C)C)CCCCC2)c1C (centres undefined)	-	.	.	.	.	.
CCOC(=O)c1c(-c2ccccc2Cl)cn2ccccc12	-	-	-	-	-	-
CC(=O)Nc1ccc(S(=O)(=O)NC(C)C(=O)NC(C)c2ccccc2)cc1 (centres undefined)	-	-	-	-	-	-
O=C(O)C1CC=CCC1C(=O)Nc1ccccc1 (centres undefined)	-	-	-	-	-	-
SMILES	AmpC detergent	Shiga inhibitor	AMA1-RON2 inh	Cycloheximide cs	AmpC no deterg	SARS PLP yeast
CC(C)(C)Sc1ccc2nc3c(n2c1)CCCC3	-	-	-	15	-	?
CN(C)c1ccc(NC(=O)Nc2ccc3c(c2)c(=O)n(C)n3-c2ccccc2)cc1	.	.	20µM	.	.	.
O=C(Nc1ccc(CN2CCOCC2)cc1)c1ccc(Cl)cc1	-	36	-	33	-	-
COc1ccc(-c2nnc(SCc3ccccc3)n2N)cc1	-	61	?	44	-	-
O=C(COC(=O)c1cccs1)NCc1ccccc1	?	-	-	25	-	-
Cc1c2cnn(CC(=O)NC3CCCC3)c(=O)c2c(C)n1Cc1ccccc1	-	77	-	29	-	-
CC1CC(C)CN(C(=O)c2ccc3ccccc3c2)C1 (centres undefined)	?	.	-	.	-	-
COc1ccc(C=O)cc1C1=CC(=O)C[C@H](c2ccc(Cl)cc2)C1	-	.	-	.	-	-
CCn1cnc2cc(NC(=O)c3cccs3)ccc21	-	67	-	28	-	-
C/C(=N/NC(=O)c1ccc(C)s1)c1ccncc1	?	60	-	30	-	-
COc1ccc(Br)cc1C(=O)Nc1ccc(C(=O)O)cc1	-	-	-	-	-	-
N#Cc1ccc(S(=O)(=O)N2CCCN(c3ccc(C(F)(F)F)cn3)CC2)cc1	-	-	-	-	-	-
O=C1NC(=NCc2ccccc2)S/C1=C/c1ccc(O)cc1	-	-	-	13.1	-	-
COc1ccc(C(C)(C)C)cc1NC(=O)Nc1ccc2c(c1)OCO2	-	-	-	-	-	-
CCc1ccc(C(=O)COC(=O)C(CCSC)NC(=O)C23CC4CC(CC(C4)C2)C3)cc1 (centres undefined)	-	-	-	-	-	-
O=C1/C(=C/c2ccc(O)cc2)COc2ccccc21	-	45	?	29	-	-
CCCCC1(CC(=O)OCC)SCCN1C(N)=O (centres undefined)	.	.	-	.	.	.
C=CCn1c(C)cc(C(=O)COc2ccc(C)nc2[N+](=O)[O-])c1C	-	98.0	-	74.7	-	-
CC(C(=O)OCc1nnc(-c2ccccc2)o1)N1C(=O)c2ccccc2C1=O (centres undefined)	-	92	-	32	-	-
CCOC(=O)[C@]12CCCC=C1N(CCc1ccc(OC)c(OC)c1)C(=O)[C@H](CC(=O)NCc1ccccc1)C2	.	.	-	.	.	.
O=C(CCCC(=O)NN=Cc1cccc(O)c1)NN=Cc1cccc(O)c1	.	.	-	.	.	.
CC(C)C1NC(=S)N(Cc2ccccc2)C1=O (centres undefined)	-	-	-	-	-	-
Cc1ncoc1C(=O)N1CCc2c([nH]c3ccccc23)C1c1ccccc1F (centres undefined)	-	-	-	-	-	-
O=C(Cc1csc(N2CCOCC2)n1)N/N=C/c1ccc(Cl)cc1Cl	-	-	-	-	-	-
O=C(Oc1oc(-c2ccco2)nc1C=Nc1ccccc1)c1ccoc1	-	-	-	17.1	-	-
CCOc1cccc2sc(Nc3nc4ccc(NC(C)=O)cc4s3)nc12	-	58	-	27	-	-
Cc1ccc2cc3cc(C(=O)NCc4ccco4)oc3nc2c1	-	32	-	23	-	-
COc1cc(/C=C(\C#N)c2nc3ccccc3n2C)cc(OC)c1OC	-	.	.	.	.	.
O=C(OC1CCOC1=O)c1cccc(S(=O)(=O)N2CCc3ccccc3C2)c1 (centres undefined)	-	-	-	-	-	-
